Inconclusive results are not listed. Where a call stands in place of a potency, no number is given. Calls of active or inactive are those of the source. The call rests on the fitted dose curve; in most records, active means well fitted inhibition curve with a large enough effect; inconclusive means small, poorly fitted or top-dose-only effect; inactive means flat fitted curve, though single readings scatter. Peptide text beside a SMILES is read from it.
Tests used:
Assay in all cases: qHTS profiling for inhibitors of Plasmodium falciparum proliferation (AID 504749); further: nearly all actives have a fitted effect of over 60% in size
Details in all cases: P. falciparum in erythrocytes, SYBR Green DNA, 72 h; series mostly up to 12.8 µM
AA1029 = test system: AA1029
In short: (§1)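 Readout was DNA-dye fluorescence from lysed cultures, ex 485/em 535 nm. Parasitized red cells had grown 72 h with compound; data scaled between 0.29 uM artemisinin and DMSO wells and corrected using vehicle-only plates.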

AS120 = test system: AS120
In short: as §1

CP185 = test system: CP185
In short: as §1

CP191 = test system: CP191
In short: as §1

CP192 = test system: CP192
In short: as §1

CP211 = test system: CP211
In short: as §1

CP247 = test system: CP247
In short: as §1

CP252 = test system: CP252
In short: as §1

CP256 = test system: CP256
In short: as §1

CP265 = test system: CP265
In short: as §1

CP268 = test system: CP268
In short: as §1

CP291 = test system: CP291
In short: as §1

CP297 = test system: CP297
In short: as §1

Dd2 = test system: Dd2
In short: as §1

ECU = test system: ECU
In short: as §1

JCK = test system: JCK
In short: as §1

N140 = test system: N140
In short: as §1

PC15 = test system: PC15
In short: as §1

SC27B = test system: SC27B
In short: as §1

PC26 = test system: PC26
In short: as §1
Potency means the concentration at half of the fitted maximal effect.

Compound | Potency (AA1029) | Potency (AS120) | Potency (CP185) | Potency (CP191) | Potency (CP192) | Potency (CP211) | Potency (CP247) | Potency (CP252) | Potency (CP256) | Potency (CP265) | Potency (CP268) | Potency (CP291) | Potency (CP297) | Potency (Dd2) | Potency (ECU) | Potency (JCK) | Potency (N140) | Potency (PC15) | Potency (SC27B) | Potency (PC26)
CC[C@H]1NC(=O)c2cc(S(N)(=O)=O)c(Cl)cc2N1 | inactive | inactive | inactive | inactive | inactive | inactive | inactive | inactive | inactive | inactive | inactive | inactive | inactive | inactive | inactive | inactive | inactive | inactive | inactive | 
CCO[C@H]1O[C@@H]([C@H](COCc2ccccc2)OCc2ccccc2)[C@@H](OCc2ccccc2)[C@H]1O | inactive |  | inactive | inactive | inactive | inactive | inactive | inactive |  | inactive | inactive | inactive | inactive | inactive | inactive | inactive |  | inactive | inactive | 
CCc1c(C)[nH]c2c1C(=O)[C@H](CN1CCOCC1)CC2 | inactive | inactive | inactive | inactive | inactive | inactive | inactive | inactive | inactive | inactive | inactive | inactive | inactive | inactive | inactive | inactive | inactive | inactive | inactive | inactive
CC(=O)N[C@H](CC(C)C)C(=O)O | inactive | inactive | inactive | inactive | inactive | inactive | inactive | inactive | inactive | inactive | inactive | inactive | inactive | inactive | inactive | inactive | inactive | inactive | inactive | inactive
CC1(C)OC2CO[C@]3(COS(N)(=O)=O)OC(C)(C)OC3C2O1 (some centres undefined) | inactive | inactive | inactive | inactive | inactive | inactive | inactive | inactive | inactive | inactive | inactive | inactive | inactive | inactive | inactive | inactive | inactive | inactive | inactive | inactive
CCC(C)C(=O)OC1CCC=C2C=CC(C)C(CCC3CC(O)CC(=O)O3)[C@@H]21 (some centres undefined) | inactive | inactive | inactive | inactive | inactive | inactive | inactive | inactive | inactive | inactive | inactive | inactive | inactive |  | inactive | inactive | inactive | inactive | inactive | inactive
COC1C=CO[C@@]2(C)Oc3c(C)c(O)c4c(O)c(c(C=NN5CCN(C)CC5)c(O)c4c3C2=O)NC(=O)/C(C)=C\C=CC(C)C(O)[C@@H](C)C(O)C(C)[C@H](OC(C)=O)C1C (some centres undefined) | 2 µM (active) | 0.282 µM (active) | 3.16 µM (active) | 2.82 µM (active) | 4.26 µM (active) | 4.26 µM (active) | 3.98 µM (active) | 3.16 µM (active) | 3.55 µM (active) | 5.01 µM (active) | 4.78 µM (active) | 4.26 µM (active) | 0.953 µM (active) | 0.251 µM (active) | 0.282 µM (active) |  | 0.199 µM (active) | 0.398 µM (active) | 0.282 µM (active) | 1.07 µM (active)
C[C@]1(c2ccccc2)OC(C(=O)O)=CC1=O | inactive | inactive | inactive | inactive | inactive | inactive | inactive | inactive | inactive | inactive | inactive | inactive | inactive | inactive | inactive | inactive | inactive | inactive | inactive | inactive
CNC1C(OC2C(O[C@@H]3C(O)C(O)[C@@H](N=C(N)N)C(O)C3N=C(N)N)OC(C)[C@@]2(O)CO)OC(CO)C(O)C1O (some centres undefined) | inactive | inactive | inactive | inactive | inactive | inactive | inactive | inactive | inactive | inactive | inactive | inactive |  | inactive | inactive | inactive | inactive | inactive | inactive | inactive
COc1ccc(CC(N)C(=O)NC2C(CO)OC(n3cnc4c(N(C)C)ncnc43)C2O)cc1 (centres undefined) | 1 µM (active) | 0.891 µM (active) | 0.631 µM (active) | 0.891 µM (active) | 1.07 µM (active) | 0.478 µM (active) | 0.891 µM (active) | 0.794 µM (active) | 1 µM (active) | 0.891 µM (active) | 1.51 µM (active) | 1.07 µM (active) | 1.2 µM (active) | 0.355 µM (active) | 0.891 µM (active) | 3.55 µM (active) | 0.631 µM (active) | 1.26 µM (active) | 1 µM (active) | 0.849 µM (active)
C[C@]12C=CC(=O)C=C1CCC1C2C(O)C[C@]2(C)C1CC[C@]2(O)C(=O)CO (some centres undefined) | inactive | inactive | inactive | inactive | inactive | inactive | inactive | inactive | inactive | inactive | inactive | inactive | inactive | inactive | inactive | inactive | inactive | inactive | inactive | inactive
COC(=O)C(Cc1ccccc1)NC(=O)C(N)CC(=O)O (stereo not drawn) (H-Asp-Phe-OMe; configuration not given here) | inactive | inactive | inactive | inactive | inactive | inactive | inactive | inactive | inactive | inactive | inactive | inactive | inactive | inactive | inactive | inactive | inactive | inactive | inactive | inactive
COC1C=CO[C@@]2(C)Oc3c(C)c(O)c4c(O)c(c5c(nc6cc(C)ccn65)c4c3C2=O)NC(=O)/C(C)=C\C=CC(C)C(O)[C@@H](C)C(O)C(C)[C@@H](OC(C)=O)C1C (some centres undefined) | 12.6 µM (active) | 2.51 µM (active) | 10 µM (active) | 11.2 µM (active) | 10.7 µM (active) | 15.1 µM (active) | 8.91 µM (active) | 10 µM (active) |  | 11.2 µM (active) | 12 µM (active) | 13.5 µM (active) | 4.26 µM (active) | 12.6 µM (active) | 12.6 µM (active) |  | 3.55 µM (active) | 12.6 µM (active) | 12.6 µM (active) | 1.2 µM (active)
CC1(C)OC2CC(=O)OC[C@@]23C1CC(=O)[C@]1(C)C3CC[C@@]2(C)C(c3ccoc3)OC(=O)C3O[C@@]321 (some centres undefined) | inactive | inactive | inactive | inactive | inactive | inactive | inactive | inactive | inactive | inactive | inactive | inactive | inactive | inactive | inactive | inactive | inactive | inactive | inactive | inactive
COc1ccc2cc(C(C)CO)ccc2c1 (centres undefined) | inactive | inactive | inactive | inactive | inactive | inactive | inactive | inactive | inactive | inactive | inactive | inactive | inactive | inactive | inactive | inactive | inactive | inactive | inactive | inactive
CC(C)C1CCC(C(=O)NC(Cc2ccccc2)C(=O)O)CC1 (centres undefined) | inactive | inactive | inactive | inactive | inactive | inactive | inactive | inactive | inactive | inactive | inactive | inactive | inactive | inactive | inactive | inactive | inactive | inactive | inactive | inactive
CC1CCC(C(C)C)C(=O)C1 (centres undefined) | inactive | inactive | inactive | inactive | inactive | inactive | inactive | inactive | inactive | inactive | inactive | inactive | inactive | inactive | inactive | inactive | inactive | inactive | inactive | inactive
NC(C(=O)O)[C@@H]1CC(Cl)=NO1 (some centres undefined) | 1 µM (active) | 1.78 µM (active) | 2.82 µM (active) | 2.51 µM (active) | 3.38 µM (active) | 2.69 µM (active) | 3.16 µM (active) | 2.82 µM (active) | 2.82 µM (active) | 3.16 µM (active) | 1.51 µM (active) | 2.13 µM (active) | 3.38 µM (active) | 0.708 µM (active) | 2.24 µM (active) | 5.62 µM (active) | 1.26 µM (active) | 3.16 µM (active) | 1.41 µM (active) | 1.9 µM (active)
OCC1O[C@H](OC2C(CO)O[C@@](O)(CO)C2O)C(O)C(O)C1O (some centres undefined) | inactive | inactive | inactive | inactive | inactive | inactive | inactive | inactive | inactive | inactive | inactive | inactive | inactive | inactive | inactive | inactive | inactive | inactive | inactive | inactive
CC(C)=CCC[C@](C)(O)C1CC=C(C)CC1 (some centres undefined) | inactive | inactive | inactive | inactive | inactive | inactive | inactive | inactive | inactive | inactive | inactive | inactive | inactive | inactive | inactive | inactive | inactive | inactive | inactive | inactive
C/C1=C2N=C(/C=C3N=C(/C(C)=C4\[N-]C(C)(C5N=C1C(C)(CCC(=O)NCC(C)OP(=O)([O-])O[C@H]1C(O)C(n6cnc7cc(C)c(C)cc76)O[C@@H]1CO)C5CC(N)=O)C(C)(CC(N)=O)C4CCC(N)=O)C(C)(CC(N)=O)C\3CCC(N)=O)C(C)(C)C/2CCC(N)=O.[CH2-]C1OC(n2cnc3c(N)ncnc32)C(O)C1O.[Co] (some centres undefined) | inactive | inactive | inactive | inactive | inactive |  | inactive | inactive | inactive | inactive | inactive | inactive | inactive | inactive | inactive | inactive | inactive | inactive | inactive | inactive
COC(=O)N/N=C/C1=C[N+](=O)c2ccccc2[N+]1=O | inactive | inactive | inactive | inactive | inactive | inactive | inactive | inactive | inactive | inactive | inactive | inactive | inactive | inactive | inactive | inactive | inactive | inactive | inactive | inactive
COc1cc(C2c3cc4c(cc3C(O[C@@H]3OC5COC(c6cccs6)OC5C(O)C3O)C3COC(=O)C23)OCO4)cc(OC)c1O (some centres undefined) | 2.24 µM (active) | 1 µM (active) | 2.24 µM (active) | 2.24 µM (active) | 4.26 µM (active) | 3.38 µM (active) | 2.24 µM (active) | 1.12 µM (active) | 3.16 µM (active) | 2.82 µM (active) | 4.26 µM (active) | 4.26 µM (active) | 4.78 µM (active) | 1.41 µM (active) | 2.51 µM (active) | 4.47 µM (active) | 1 µM (active) | 4.47 µM (active) | 3.16 µM (active) | 3.79 µM (active)

From PubChem BioAssay (NCATS)
